Hits are enriched below; roughly 3.6% of the tested compounds scored in any of these assays.
esBAF inh: inhibitors of esBAF chromatin remodeling in mouse ES cells | 2% of 350,000 active | AID 602393 | reporter increase, % at 12.5 µM | Bmi1-luciferase knock-in reporter, 24 h; 100% = twice the neutral-well signal; in the data active = activation above about 40%;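 also: 0% = median of the plate's neutral control wells and 100% = double that signal; a rise in the Bmi1 reporter signal indicates esBAF inhibition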
APOBEC3A inh: inhibitors of human APOBEC3A DNA deaminase. AID 493011. recombinant A3A, FAM/TAMRA ssDNA deamination fluorescence. inhibition, % at 20 µM. 0.41% of 330,000 active. P31941;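 active = at least 40% inhibition at 20 µM here, with at most 30% in a related deaminase screen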;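 also: plate controls were A3A with DMSO for no effect and wells lacking A3A enzyme for full effect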
PHOSPHO1 inh: PHOSPHO1 (human) inhibition. Q8TCT1. recombinant PHOSPHO1, absorbance phosphatase assay. inhibition, % at 13.3 µM. 1.1% of 290,000 active. AID 1565; in the data active = inhibition above about 60%
Wnt bcat act: activates Wnt/beta-catenin signaling in a reporter cell assay; activator, plate reader; activation, % at 9.35 µM; 1.2% of 300,000 active; AID 743398; in the data active = activation above about 30%, passing the limit was not always enough;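 also: 0% = neutral control wells and 100% = positive control wells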
A3G deaminase: blocks human APOBEC3G single-stranded DNA deamination. Q9HC16. recombinant A3G, ssDNA deamination FAM/TAMRA fluorescence. inhibition, % at 20 µM. 0.28% of 330,000 active. AID 493012;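 active = inhibition of at least 40% at 20 µM, with no more than 30% in the related APOBEC3A deaminase screen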;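 also: plate controls were DMSO wells with A3G for no effect and wells lacking A3G enzyme for full effect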
Target sequence (Q9HC16 whole entry, looked up): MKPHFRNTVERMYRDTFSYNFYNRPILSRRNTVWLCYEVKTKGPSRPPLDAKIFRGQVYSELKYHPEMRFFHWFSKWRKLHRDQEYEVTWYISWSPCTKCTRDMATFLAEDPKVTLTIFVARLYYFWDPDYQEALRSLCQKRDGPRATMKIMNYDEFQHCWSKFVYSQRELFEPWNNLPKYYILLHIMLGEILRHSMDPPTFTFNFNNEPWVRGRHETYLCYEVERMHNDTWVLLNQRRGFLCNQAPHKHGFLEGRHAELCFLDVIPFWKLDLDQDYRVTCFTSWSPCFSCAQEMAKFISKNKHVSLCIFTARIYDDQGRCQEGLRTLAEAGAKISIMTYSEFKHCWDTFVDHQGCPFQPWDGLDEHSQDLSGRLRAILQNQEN
MITF act: increases MITF-driven TRPM1 promoter luciferase signal; SK-MEL-5 TRPM1-promoter luciferase, 24 h; % of positive control, neutral wells = 0; activation, % at 12.5 µM; AID 588334; 0.75% of 300,000 active;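 active = mean activation of at least 80% with every replicate also reaching 80%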;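 also: 0% = neutral control wells and 100% = parthenolide positive control wells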
An asterisk follows results filed as active.

Screening Cc1ccc(-c2nc(-c3cccnc3)no2)c(C)c1 returned esBAF inh 44*, APOBEC3A inh -2, PHOSPHO1 inh 10 and A3G deaminase -6.
`CC(NC(=O)COC(=O)c1cc([N+](=O)[O-])ccc1N1CCOCC1)c1ccccc1` (stereo unspecified) gave esBAF inh -1, APOBEC3A inh -1, PHOSPHO1 inh 61*, Wnt bcat act -2, A3G deaminase 0 and MITF act -4.
`COc1cccc2c1nc(C)c1cc(C)oc12` gave esBAF inh 18, APOBEC3A inh -4, PHOSPHO1 inh 28, A3G deaminase -4 and MITF act 31.
Screening O=C(Nc1ccncc1)Nc1cccc(Cl)c1 returned esBAF inh 4, APOBEC3A inh 0, PHOSPHO1 inh 41, Wnt bcat act 1, A3G deaminase -3 and MITF act 23.
`Nc1ccccc1C(=O)Nc1cccc2ccccc12` gave esBAF inh 65*, APOBEC3A inh 4, PHOSPHO1 inh 25, Wnt bcat act 0 and A3G deaminase 3.
CNC(=O)Nc1ccc(C2SCCS2)cc1 was read as APOBEC3A inh -2, PHOSPHO1 inh -6, Wnt bcat act 7 and A3G deaminase -4.
For FC(F)(F)c1ccccc1Cc1c(-c2ccc(Cl)cc2)nc2ccc(Cl)cn12 the results were esBAF inh 64* and Wnt bcat act 11.
N#Cc1cccc(NC(=O)Cc2ccccc2)c1 was read as APOBEC3A inh 1, PHOSPHO1 inh 62*, Wnt bcat act 1, A3G deaminase -6 and MITF act 7.
For CCOc1cccc(C(=O)NC2CCCCC2)c1 the results were esBAF inh 53*, APOBEC3A inh -3, PHOSPHO1 inh -2, Wnt bcat act -1, A3G deaminase -5 and MITF act 54.
O=C(OCc1csc(-c2ccccc2)n1)c1ccc(O)cc1 was read as APOBEC3A inh -1, PHOSPHO1 inh 15, Wnt bcat act 1, A3G deaminase -4 and MITF act 98*.
Screening COCCNC(=O)C[C@@H]1CC[C@@H]2[C@@H](COc3ccc(NC(=O)Cc4ccccc4)cc3C(=O)N2C)O1 returned esBAF inh -1.
O=C(NCC[C@@H]1CC[C@@H](NC(=O)c2cccnc2)[C@H](CO)O1)Nc1ccc(Cl)cc1 was read as esBAF inh 21.
For CCOC(=O)CON1C(=O)C(C)(C)N(OCC(=O)OCC)C(=O)C1(C)C the results were esBAF inh -7, APOBEC3A inh -3, PHOSPHO1 inh -12, A3G deaminase -6 and MITF act -2.
Screening C[C@@H]1CN([C@H](C)CO)C(=O)c2ccccc2-c2ccccc2CO[C@H]1CN(C)C(=O)C1CC1 returned esBAF inh 6.
For O=C(Nc1ccccc1F)N[C@@H]1CC[C@@H](CCNC(=O)C2CCCC2)O[C@H]1CO the results were esBAF inh -1.
Screening Cc1nc(NC(=O)/C=C/c2ccccc2)n[nH]1 returned esBAF inh 40, APOBEC3A inh -5, PHOSPHO1 inh -18, Wnt bcat act 39*, A3G deaminase -7 and MITF act -58.
Screening O=C(Nc1ccc(OCc2ccccc2)cc1)c1ccccc1 returned APOBEC3A inh -2, PHOSPHO1 inh 13, Wnt bcat act -6, A3G deaminase -5 and MITF act 50.
COc1ccc(C=C(C#N)c2ccc(OC)cc2)cc1 was read as esBAF inh 55*, Wnt bcat act 13 and MITF act 43.
Screening COc1ccc(CN(C)C[C@@H]2OCCCC[C@@H](C)Oc3ccc(NC(=O)NC(C)C)cc3C(=O)N([C@@H](C)CO)C[C@H]2C)cc1 returned esBAF inh 1.
